Screening data deposited in PubChem by National Center for Advancing Translational Sciences (NCATS).
NIH3T3 tox = Cytotoxic Profiling in NIH 3T3 Cell Line of Diverse Libraries Using Quantitative High-Throughput Screening; 94,000 tested, 4.3% active; Potency, µM (series often up to 96.7 µM), for the others: top-dose activity change, negative = cytotoxicity, actives largely listed as inhibitors; NIH 3T3 viability, CellTiter-Glo ATP luminescence, 48-72 h; AID 1345082, 2018; further: nearly all actives have a fitted effect of over 55% in size
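Luminescent ATP readout (CellTiter-Glo, 10 min RT) after 48 or 72 hr compound exposure of NIH 3T3 cells seeded at 400 cells/well in 1536-well format; quantitative HTS.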
NPR1 antag = Natriuretic polypeptide receptor (hNpr1) antagonism - Primary qHTS. Potency, µM (top dose mostly 46.3 µM), for the others: at the top dose activity change, negative = inhibition, usual class: inhibitors. 76,000 tested, 1.6% active. HEK293 hNpr1 GloSensor cGMP, ANP-stimulated luminescence. AID 1347048, 2019; calls by dose curve; further: nearly all actives have a fitted effect of over 60% in size
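HEK293 cells stably expressing human Npr1 and cGMP GloSensor pGS-40F, loaded 2 h with 2% GloSensor reagent, given compound 30 min at room temperature. Luminescence read before and 20 min after 0.1 nM hNppA.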
HEK cytotox = Cytotoxic Profiling in HEK 293 Cell Line of Diverse Libraries Using Quantitative High-Throughput Screening; AID 1345083, 2018; 94,000 tested, 6.6% active; HEK 293 viability, ATP luminescence (CellTiter-Glo), 48-72 h; Potency, µM (series often up to 115 µM), for inactives: at the top dose activity change, negative = cytotoxicity, most hits filed as inhibitors; further: nearly all actives have a fitted effect of over 60% in size
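CellTiter-Glo luminescence (cellular ATP) was read after 48 or 72 hr of compound exposure at 37 degree Celsius. Cells were HEK 293 plated at 250 cells/well.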
FLuc inh = Firefly luciferase inhibition profiling of diverse chemical library using quantitative high-throughput screening; Potency, µM (doses to about 115 µM), usual class: inhibitors; Luciferin 4-monooxygenase (Photinus pyralis), P08659; purified P. pyralis luciferase, luminescence, biochemical; 76,000 tested, 2.5% active; further: nearly all actives have a fitted effect of over 65% in size
Target sequence (P08659 whole entry, looked up): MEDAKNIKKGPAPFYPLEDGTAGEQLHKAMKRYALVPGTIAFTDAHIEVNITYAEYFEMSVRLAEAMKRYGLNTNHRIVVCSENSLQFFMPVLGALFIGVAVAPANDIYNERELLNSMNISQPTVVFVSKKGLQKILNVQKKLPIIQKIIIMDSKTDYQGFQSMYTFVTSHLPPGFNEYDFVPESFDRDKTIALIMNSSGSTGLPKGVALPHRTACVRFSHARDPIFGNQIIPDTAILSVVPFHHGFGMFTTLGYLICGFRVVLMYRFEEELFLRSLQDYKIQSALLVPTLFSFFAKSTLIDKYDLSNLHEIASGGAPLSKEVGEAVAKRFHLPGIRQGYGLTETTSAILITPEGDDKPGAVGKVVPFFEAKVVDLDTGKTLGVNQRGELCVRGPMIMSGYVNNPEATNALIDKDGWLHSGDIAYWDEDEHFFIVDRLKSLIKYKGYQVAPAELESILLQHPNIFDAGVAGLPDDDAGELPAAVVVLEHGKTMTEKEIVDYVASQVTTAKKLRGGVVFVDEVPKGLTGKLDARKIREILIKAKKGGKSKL
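Purified 10nM P. pyralis luciferase with 10uM D-luciferin and 10uM ATP in 50mM Tris acetate pH 7.5, 10mM Mg acetate, 0.01% Tween-20, 0.05% BSA. qHTS titration; luminescence read by CCD imager.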
Numbers without * were called inactive; i = inactive; ? = inconclusive; / = no result shown; [ ] = dose if it differs, or a comment. Hits are enriched below; roughly 11% of the tested compounds scored in any of these assays. Unless noted, the call rests on the fitted dose curve; in most records, active means well fitted curve in the direction sought with a large enough effect; inconclusive means small, poorly fitted or top-dose-only effect, or another doubt; inactive means no such curve, though single readings can be large; an effect the other way counts as inactive or inconclusive. On the % scale 0 is the no-effect control and ±100 the full control effect; potency means the concentration at half of the fitted maximal effect.

SMILES	NIH3T3 tox	NPR1 antag	HEK cytotox	FLuc inh
C[S+](=O)([O-])N1CCC(Cn2ccc3c(N4CCOCC4)nc(-c4ccncc4)cc32)CC1	28µM*	3%	?	i
Cc1ccccc1C(=O)N1CCC(N2C(=O)c3c(c(C)nn3-c3ccccc3)C2C)CC1 (stereo unspecified)	?	/	45µM*	/
Cc1ccccc1-c1ncc2c(n1)OCCN(c1ccccc1)C2=O	-34%[138 µM]	3%[70.6 µM]	?	20µM*
COC(=O)[C@@H]1Cc2ncn(Cc3ccc(OC)cc3)c2CN1S(=O)(=O)c1ccc(F)cc1	79µM*	3%	-5%	i
Cc1nc(C)c(C(=O)N2CC(Oc3cccc(-c4nc(-c5ccccc5)no4)c3)C2)s1	?	-24%	40µM*	?
COc1ccc(C(=O)N2CCOCC3(CN(Cc4cccc(C#N)c4)C3)C2)cc1OC	79µM*	7%[70.6 µM]	?	i
CCCS(=O)(=O)N1CCC(N2CC(OCC3CC3)C23CCCCC3)CC1 (stereo unspecified)	?	/	-3%	/
CCn1ncc(CN2CCCC23CCN(c2ccc(C(F)(F)F)cn2)CC3)c1C	?	0%	?	i
Cc1cc2c(-c3ccccc3C)nc(-c3c(C)noc3C)cc2[nH]1	?	-15%[70.6 µM]	?	i
COc1ccc(-c2nc(C3CC(=O)N(Cc4ccccc4OC)C3)no2)c(C)c1 (stereo unspecified)	?	-2%	?	i
CS(=O)(=O)N1CCC(C2CCN(Cc3ccc4c(c3)CCO4)C2)CC1 (stereo unspecified)	i	-2%	i	i
CC1(Cc2ccc3c(c2)OCO3)CCCN(C(=O)CCCn2ccnc2)C1 (stereo unspecified)	?	-13%	40µM*	i
Cc1cccc(C)c1OC1CN(c2cc(C3CC(O)C3)nc(N)n2)C1 (stereo unspecified)	-21%	-7%	35µM*	i
NC(=O)c1cccc(-c2cc3c(cn2)CN(Cc2ccncc2)CCN3)c1	?	-15%[70.6 µM]	-17%[172 µM]	?
O=C(NC1CCCCC1)C1Cn2cccc2C(=O)N1Cc1ccccc1 (stereo unspecified)	-14%	/	-1%	/
CO[C@H]1CN(C(C)C)[C@H]1C1CCN(C(=O)c2ccc(C#N)cc2)CC1	-17%	/	-2%	/
CCc1cccc(NC(=O)Cn2c(=O)c(-c3noc(C)n3)c3n(c2=O)CCCCC3)c1	-6%	0%	0%	i
N#Cc1ccc(C(=O)N2CCCC(n3cc(-c4nc(-c5ccccc5)no4)nn3)C2)cc1 (stereo unspecified)	-23%	11µM*	?	?
O=C(NC1CCCN(c2cc(-c3ccc(F)cc3)[nH]n2)C1)c1c[nH]c2ccccc12 (stereo unspecified)	?	-23%	?	22µM*
O=C1Nc2ccccc2C12CCN([S+](=O)([O-])c1ccsc1)CC2	-8%	-28%	45µM*	i
CC1=NS(=O)(=O)N(C)C=C1C(=O)OCc1nc(C)no1	-3%	3%	3%	i
O=C(NCCNC(=O)c1ccccc1Cl)c1ccc(-c2cccc(C(F)(F)F)c2)cc1	-15%	/	1%	/
O=C1CN(Cc2ccc(-c3cc(F)cc(F)c3)cc2)CCN1c1nccc(Cl)n1	?	-22%	45µM*	i
O=C(Nc1ccccn1)[C@@H]1C[C@@H](c2ccc(F)cc2)N(Cc2ccccc2)C1	?	?	?	i
CCOc1cc2c(cn1)NCCN(Cc1ccccc1O)C2	-20%[138 µM]	1%[70.6 µM]	?	i
SMILES	NIH3T3 tox	NPR1 antag	HEK cytotox	FLuc inh
CN1CCCN(C(=O)C2CCCCc3nnc(-c4ccccc4)n32)CC1 (stereo unspecified)	?	/	-5%	/
COc1ccc2c(c1)CN(CC=C(C)C)C(=O)CCN2CC(O)COc1ccccc1 (stereo unspecified)	?	/	79µM*	/
C=CCNC(=O)CCc1c(C)nn(-c2ccc(F)cc2)c1Oc1ccccc1	?	-26%	?	i
CC1(C)C(=O)N(CC2CCOCC2)[C@H]2CN(Cc3ccccc3O)C[C@H]2[S+]1(=O)[O-]	?	0%[70.6 µM]	-20%[172 µM]	i
O=C(O)CCn1ncc2cc(OCC3CCN(c4ncccn4)CC3)ccc21	50µM*	3%[70.6 µM]	-11%[172 µM]	63µM*
O=C1N[C@H](CC(=O)N2CCC(c3ccccc3)C2)C(=O)Nc2ccccc21 (stereo partly specified)	i	6%	10%	i
CN(Cc1ccc(F)cc1)c1ccc2ncc(Nc3ccc4c(c3)OCO4)n2n1	28µM*	?	63µM*	i
CCCc1nc(NCc2ccc(-c3noc(C)n3)cc2)c2cnn(C)c2n1	?	11µM*	18µM*	i
COCC1CN(C)CC12CCN(C(=O)CCc1cccc(OC)c1)CC2 (stereo unspecified)	-15%	-1%	-22%	i
COc1ccc(Nc2ccnc(N3CCN(C(=O)Cc4ccc(F)cc4)CC3)n2)cc1	25µM*	/	11µM*	/
COc1ccc(NC(=O)N2CCc3c(c4ccccc4n3C)C2)cc1	?	-3%	?	?
COc1ccccc1-c1cccc(CN2CCC(NC(=O)Nc3ccccc3F)CC2)c1	18µM*	/	25µM*	/
O=C(C1CCCN(c2nc(-c3ccccc3)nc3c2CCC3)C1)N1CCNCC1 (stereo unspecified)	?	0%	?	i
CC(=O)Nc1ccc(C(=O)NC2CCN(c3cc(-c4ccc(Cl)cc4)[nH]n3)CC2)cc1	22µM*	-25%	32µM*	i
CC(=O)N1CCCN(C(=O)c2cc(-c3cc(Cl)cc(Cl)c3)nc3c2cnn3C)CC1	?	/	79µM*	/
Cc1ccc(Nc2ccnc(N3CCCC3C(=O)N3CCC(c4ccccc4)CC3)n2)cc1 (stereo unspecified)	32µM*	/	32µM*	/
CNC(=O)c1ccc(CN2CCCC(Nc3ccc(F)cc3)C2)o1 (stereo unspecified)	-14%	-3%	-28%	i
Cc1cc(F)ccc1OC1CN(Cc2ccc(C#N)cc2)C1	?	-16%[70.6 µM]	63µM*	i
Cc1noc(-c2ccc(S(=O)(=O)N3C[C@H](C4CC4)[C@@H](N)C3)o2)c1C	?	1%	?	i
O=C(Nc1ccccc1)Nc1ccc([C@@H](O)[C@H]2COCC(=O)N2Cc2ccc(F)cc2)cc1	?	5%	79µM*	?
NC(=O)Cc1c[nH]c2ncc(-c3cccc(F)c3)cc12	89µM*	-2%[70.6 µM]	-13%[230 µM]	i
O=C(CNC(=O)c1cccc(-c2ccsc2)c1)NCc1ccccc1F	-10%	/	i	/
Cc1ccc(Nc2ccnc(N3CCN(C(=O)c4ccccc4Cl)CC3)n2)cc1	?	/	40µM*	/
COc1ccc(-c2ccc3ncc(Nc4ccc5c(c4)OCCO5)n3n2)cc1OC	?	-17%[70.6 µM]	45µM*	20µM*
